# Experimental data: PubChem BioAssay (EPA / NIEHS)
# “And” between values parts separate entries of the source, which are not always exact repeats. Equal entries are not always repeated. More than one record can exist for a structure, and the calls need not agree. The source made the active and inactive calls. Rule for the calls, unless noted: active = hit-call score of the fitted dose curve at least 0.9, where 1 is the maximum; inactive = score below 0.9.
# Experiments:
# [1] = read-out: Transforming Growth Factor (TGFA), TGFA (gene 7039); assay: LTEA_HepaRG_TGFA: Life Technologies and Expression Analysis (LTEA) Assay for Transforming Growth Factor (TGFA) using HepaRG (AID 2283532); settings: mRNA level, 48 h; actives raise or lower the signal
# How it was run: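 qRT-PCR read-out of TGFA transcript, normalized to three housekeeping genes, fitted bidirectionally against 0.5% DMSO baseline. Human HepaRG cultures received chemicals for 48 h at eight half-log concentrations, top 100 uM.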
# [2] = read-out: Transforming Growth Factor (TGFB1), TGFB1 (gene 7040); assay: LTEA_HepaRG_TGFB1: Life Technologies and Expression Analysis (LTEA) Assay for Transforming Growth Factor (TGFB1) Transporter using HepaRG (AID 2283533); settings: mRNA level, 48 h; actives raise or lower the signal
# Experimental: (§1) LTEA_HepaRG is a cell based, multiplexed-readout assay that uses HepaRG, a human liver cell line, with measurements taken at 48 hours after chemical dosing on a 96-well plate.LTEA_HepaRG_TGFB1 is one of 102 assay component(s) measured in the LTEA HepaRG cell culture assay. It is a marker of Cell proliferation, survival, death.Data from the assay component LTEA_HepaRG_TGFB1 was analyzed into 1 endpoint. This assay endpoint, LTEA_HepaRG_TGFB1, was analyzed with bidirectional fitting relative to DMSO as the negative control and baseline of activity. Using a type of inducible reporter, measures of mRNA induction for gain or loss-of-signal activity can be used to understand regulation of transcription factor activity. To generalize the intended target to other relatable targets, this assay endpoint is annotated to the growth factor intended target family, where the subfamily is transforming growth factor beta.
# (§2) A total of 1060 chemcials from the ToxCast library were tested in eight-point concentration-response experiments. Cell culture and cytotoxicity assays were conducted at Thermo Fisher Scientific's Custom Services facility (Madison, WI). A single lot of human HepaRG cells (Thermo Fisher Scientific, Frederick, MD) was used for the cell culture experiments. 96-well format collagen type I coated plates of human HepaRG cells were prepared using established methods. Briefly, cryopreserved HepaRG cells were thawed, plated at a density of approximately 100,000 cells/well in HepaRG Thaw, Plate, and General Purpose media (HPRG770, Thermo Fisher Scientific), and incubated for 48 hours. 0.5% DMSO was selected as vehicle control to balance the requisite need of DMSO in HepaRG cultures to maintain differentiation (for example, baseline metabolism, proportions of hepatocytes vs. cholangiocytes), while enabling further hepatic receptor pathway activation (for example, PXR and CAR) in response to chemical exposure. 48 hours after plating, the culture medium was replaced with HepaRG Serum-Free Incudtion Media. Cells were exposed to each test chemical in duplicate and maintained in CO2 incubators for another 48 hours. Chemical plates were thawed to room temperature and 200x concentrations of treatment groups were prepared. 8-point conentration-reponse curves were made with the highest exposure at 100 uM, followed by half-log dilutions, all in 0.5% DMSO. Each test plate contained variouse controls, induction positive controls (1mM phenobarbital), cytotoxicity positive controls ([…] aflatoxin B1), vehicle controls (0.5% DMSO), and total lysis controls (0.5% DMSO). Cell morphology images were taken using an Essen IncuCyte FLR automated microscope, with six 96-well plates imaged in about 24 minutes. Images were captured and exported and JPEG files. Spent culture media was transfered to black-well plates for the LDH assay, and remaining media was sorted at -80 C for later use. Cells were treated with RLT buffer and frozen until shipped for gene expression analysis. Total RNA was isolated from the cell suspension in 75 uL of Buffer RLT (Qiagen, Germantown, MD 20874) by Quintiles/Expression Analysis (Durham, NC) using a custom isolation procedure. Total RNA from each plate well was transferred to a preamplification plate. Fluidigm's 96.96 Dynamic ArrayTM (Fluidigm, Amsterdam, the Netherlands) technology was used for gene expression analyses by quantitative reverse transcription polymerase chain reaction (qRT-PCR, performed by Quintiles/Expression Analysis, Durham, NC)89. Standard TaqManTM Assays (Applied Biosystems/ThermoFisher Scientific, Foster City, CA) were used to assess the expression of 93 genes selected based on their selectivity and sensitivity to important hepatic receptors known to be modulated by environmental chemicals; importance in human hepatocyte functionality; and hepatotoxicity. […]
# TIMP1, TIMP1 (gene 7076) = assay: LTEA_HepaRG_TIMP1: Life Technologies and Expression Analysis (LTEA) Assay for TIMP1 using HepaRG (AID 2283534); settings: mRNA level, 48 h; actives raise or lower the signal
# How it was run: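 TIMP1 induction or repression in HepaRG cells after 48 h chemical exposure (eight concentrations, highest 100 uM), assessed by normalized qRT-PCR with bidirectional fitting to DMSO controls.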
# [3] = read-out: Tumor necrosis factor receptor 1 (TNFRSF1A), TNFRSF1A (gene 7132); assay: LTEA_HepaRG_TNFRSF1A: Life Technologies and Expression Analysis (LTEA) Assay for Tumor necrosis factor receptor 1 (TNFRSF1A) using HepaRG (AID 2283535); settings: mRNA level, 48 h; actives raise or lower the signal
# Experimental: as §1, with “plate.LTEA_HepaRG_TNFRSF1A” for “plate.LTEA_HepaRG_TGFB1”, “LTEA_HepaRG_TNFRSF1A” for “LTEA_HepaRG_TGFB1”, “LTEA_HepaRG_TNFRSF1A,” for “LTEA_HepaRG_TGFB1,”, “cytokine receptor” for “growth factor”, “TNF receptor.” for “transforming growth factor beta.”
# as §2
# [4] = read-out: Thyroid Hormone Responsive (THRSP), THRSP (gene 7069); assay: LTEA_HepaRG_THRSP: Life Technologies and Expression Analysis (LTEA) Assay for Thyroid Hormone Responsive (THRSP) using HepaRG (AID 2283536); settings: mRNA level, 48 h; actives raise or lower the signal
# How it was run: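 qRT-PCR read-out (Fluidigm TaqMan), housekeeping-normalized (ACTB/GAPDH/POLR2A). HepaRG, 48 h chemical exposure, 8-pt half-log series from 100 uM in 0.5% DMSO, duplicates. Bidirectional curve fit vs 0.5% DMSO baseline.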
# [5] = read-out: Cellular tumor antigen p53 (Homo sapiens) (UniProt P04637); assay: LTEA_HepaRG_TP53: Life Technologies and Expression Analysis (LTEA) Assay for Tumor Protein P53 (TP53) using HepaRG (AID 2283537); settings: mRNA level, 48 h; actives raise or lower the signal
# How it was run: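 Gain or loss of TP53 mRNA signal is scored relative to 0.5% DMSO after 48 h chemical treatment of HepaRG liver cells, tested in duplicate at eight half-log concentrations up to 100 uM.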
# [6] = read-out: UDP glucuronosyltransferase (UGT1A1), UGT1A1 (gene 54658); assay: LTEA_HepaRG_UGT1A1: Life Technologies and Expression Analysis (LTEA) Assay for UDP glucuronosyltransferase (UGT1A1) using HepaRG (AID 2283538); settings: mRNA level, 48 h; actives raise or lower the signal
# How it was run: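 UGT1A1 transcript level, measured by qRT-PCR with three housekeeping genes for normalization, after 48 h treatment of human HepaRG cells (0.5% DMSO, duplicates, up to 100 uM, half-log steps, 8 points). Curves fit both directions against DMSO baseline.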
# [7] = read-out: UDP glucuronosyltransferase (UGT1A6), UGT1A6 (gene 54578); assay: LTEA_HepaRG_UGT1A6: Life Technologies and Expression Analysis (LTEA) Assay for UDP glucuronosyltransferase (UGT1A6) using HepaRG (AID 2283539); settings: mRNA level, 48 h; actives raise or lower the signal
# How it was run: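 Measures mRNA change in HepaRG hepatic cells exposed 48 h to chemicals (eight-point, maximum 100 uM, 0.5% DMSO vehicle) in serum-free induction medium. Expression normalized to endogenous controls; DMSO served as negative control and baseline.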
# [8] = read-out: X-box binding protein 1 (XBP1), XBP1 (gene 7494); assay: LTEA_HepaRG_XBP1: Life Technologies and Expression Analysis (LTEA) Assay for X-box binding protein 1 (XBP1) using HepaRG (AID 2283540); settings: mRNA level, 48 h; actives raise or lower the signal
# How it was run: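 Eight concentrations (half-log, highest 100 uM, 0.5% DMSO) tested in duplicate on HepaRG cells over 48 h in serum-free induction medium; qRT-PCR of XBP1 normalised to ACTB, GAPDH, POLR2A.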
# [9] = LTEA_HepaRG_LDH_cytotoxicity: Cytotoxicity Assessment in the Life Technologies and Expression Analysis (LTEA) Assay (AID 2283563; active = hit-call score of the fitted dose curve at least 0.9, where 1 is the maximum;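 for AC50: LDH activity released into spent culture medium as a marker of cell death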)
# How it was run: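 Spent-medium LDH after 48 h chemical exposure of HepaRG cells in serum-free induction medium; eight concentrations, half-log dilutions from 100 uM, duplicate wells, fitted upward relative to 0.5% DMSO.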
# Sequence of Cellular tumor antigen p53 (Homo sapiens) (P04637 whole entry, looked up): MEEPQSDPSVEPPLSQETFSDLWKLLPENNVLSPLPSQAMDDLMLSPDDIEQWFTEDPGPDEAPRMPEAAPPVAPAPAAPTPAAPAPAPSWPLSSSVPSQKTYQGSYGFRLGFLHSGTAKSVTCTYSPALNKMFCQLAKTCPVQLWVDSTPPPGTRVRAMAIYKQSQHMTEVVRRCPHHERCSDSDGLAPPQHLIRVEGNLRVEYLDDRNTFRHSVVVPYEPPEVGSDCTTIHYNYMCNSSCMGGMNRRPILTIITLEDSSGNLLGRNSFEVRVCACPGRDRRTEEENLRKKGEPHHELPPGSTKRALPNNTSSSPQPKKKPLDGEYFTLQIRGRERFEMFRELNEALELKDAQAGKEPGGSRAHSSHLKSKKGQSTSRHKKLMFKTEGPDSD
SMILES,outcome [1],outcome [2],"outcome (TIMP1, TIMP1 (gene 7076))",outcome [3],outcome [4],outcome [5],AC50 [6],outcome [7],outcome [8],outcome [9],outcome [6],AC50 [1],AC50 [2],"AC50 (TIMP1, TIMP1 (gene 7076))",AC50 [3],AC50 [5],AC50 [7],AC50 [8],AC50 [9]
CCCCOCCOCCO,inactive,inactive,inactive,inactive,inactive,inactive,50 µM (active),inactive,inactive,inactive,–,–,–,–,–,–,–,–,–
C[C@]12CC[C@@H]3c4ccc(O)cc4CC[C@H]3[C@@H]1CC[C@@H]2O,inactive,inactive,inactive,inactive,inactive,inactive,10.3 µM (active),inactive,inactive,inactive,–,–,–,–,–,–,–,–,–
C=C(C)C(N)=O,inactive,inactive,inactive,inactive,inactive,inactive,–,inactive,inactive,inactive,inactive,–,–,–,–,–,–,–,–
C#C[C@]1(O)CC[C@H]2[C@@H]3CCc4cc(O)ccc4[C@H]3CC[C@@]21C,inactive,inactive,inactive,inactive,inactive,inactive,–,inactive,inactive,inactive,inactive,–,–,–,–,–,–,–,–
COC(=O)c1ccc(C(=O)OC)cc1,inactive,inactive,inactive,inactive,inactive,inactive,–,inactive,inactive,inactive,inactive,–,–,–,–,–,–,–,–
CC/C(=C(\c1ccccc1)c1ccc(OCCN(C)C)cc1)c1ccccc1,inactive,inactive,inactive,inactive,inactive,–,32.1 µM (active),inactive,–,–,inactive,94.2 µM (active),73.5 µM (active),83.7 µM (active),66.3 µM (active),45.8 µM (active) and 40 µM (active),45.8 µM (active),45.8 µM (active) and 96.2 µM (active),63.5 µM (active) and 73.5 µM (active)
O=C(c1ccc(OCCN2CCCCC2)cc1)c1c(-c2ccc(O)cc2)sc2cc(O)ccc12,–,inactive,–,inactive,inactive,inactive,50 µM (active),–,–,–,–,75.2 µM (active),–,50 µM (active),–,–,50 µM (active),50 µM (active),77.4 µM (active)
